DRD3 agonist – qHTS of D3 Dopamine Receptor Agonist: qHTS. D(3) dopamine receptor (Homo sapiens), P35462. D3R DiscoveRx beta-arrestin cells, luminescence, 90 min. max activation, %. hit rate 0.58% among 410,000. AID 652048, 2013; in the data active = max activation above about 30%
Target sequence (P35462 whole entry, looked up): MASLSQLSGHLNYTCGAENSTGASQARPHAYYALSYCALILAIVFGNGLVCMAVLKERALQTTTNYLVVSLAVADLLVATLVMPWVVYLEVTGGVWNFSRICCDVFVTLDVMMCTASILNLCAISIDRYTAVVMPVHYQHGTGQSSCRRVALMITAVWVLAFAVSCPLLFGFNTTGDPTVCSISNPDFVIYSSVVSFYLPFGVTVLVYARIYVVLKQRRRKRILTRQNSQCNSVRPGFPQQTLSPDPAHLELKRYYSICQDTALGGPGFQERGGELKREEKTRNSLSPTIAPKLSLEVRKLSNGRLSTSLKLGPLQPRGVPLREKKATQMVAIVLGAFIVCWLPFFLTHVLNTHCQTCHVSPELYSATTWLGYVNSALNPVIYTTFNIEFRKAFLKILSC
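Agonist-mode cell screen: cells plated at 1500/well and incubated overnight at 37 °C, then exposed to library compounds for 90 min at 37 °C. Detection reagent was added for 30–60 min at room temperature, and luminescence was read.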
DT40 TDP1 CPT – qHTS for Inhibitors of human tyrosyl-DNA phosphodiesterase 1 (TDP1): qHTS in cells in presence of CPT | AID 686979, 2013 | chicken DT40 Tdp1-/-;hTDP1 cells + 20 nM CPT, ATP luminescence, 48 h | hit rate 12% among 420,000 | Potency, µM (highest dose often 46.2 µM), most hits filed as inhibitors; also: nearly all actives have a fitted effect of over 55% in size
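Cell growth measured by CellTiter-Glo luminescence after a minimum 48 h, 37 C compound exposure with 20 nM CPT in Tdp1-knockout DT40 cells stably expressing hTDP1, seeded 400/well; qHTS titration format.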
TDP1 cell noCPT – qHTS for Inhibitors of human tyrosyl-DNA phosphodiesterase 1 (TDP1): qHTS in cells in absence of CPT | DT40 Tdp1-/- hTDP1 cells, no CPT, ATP luminescence, 48 h | Potency, µM (series often up to 46.2 µM), actives largely listed as inhibitors | hit rate 15% among 420,000 | AID 686978, 2013; also: nearly all actives have a fitted effect of over 55% in size
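Compound effects on proliferation are scored in DT40 Tdp1-/-;hTDP1 cells in the absence of CPT. ATP levels (CellTiter-Glo luminescence) are recorded after a ≥48 hr, 37 °C incubation.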
DRD3 antagonist – qHTS of D3 Dopamine Receptor Antagonist: qHTS. D(3) dopamine receptor (Homo sapiens), P35462. hit rate 2.5% among 360,000. max response, negative = inhibition, %. D3R cells, DiscoveRx beta-arrestin luminescence, antagonist mode; active compounds read low; in the data active = max response below about -50%; inconclusive = no clear call, values can overlap the other calls
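Cells expressing the human receptor were seeded at 1500 cells/well, incubated overnight at 37 degrees C in 5% CO2, then exposed to library compounds with dopamine controls for 90 minutes at 37 degrees C before luminescent detection.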
ClpP mod – qHTS Assay for Activators of ClpP; Potency, µM (doses to about 57.5 µM); ATP-dependent Clp protease proteolytic subunit (Bacillus subtilis (strain 168)), P80244; hit rate 1.9% among 340,000; purified B. subtilis ClpP, FRET peptide cleavage, 20 min; active = well fitted falling curve with a large enough effect; inconclusive = small, poorly fitted or top-dose-only effect; inactive = no such curve, though single readings can be large or run the other way; also: the source files actives as falling curves though it sought activators and does not explain the sign; nearly all actives have a fitted effect of over 65% in size
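Purified B. subtilis ClpP, 10 microg/mL final in Tris/HCl pH8 with KCl, BSA, glycerol and Tween-20, cleaved an Abz/nitrotyrosine-quenched decapeptide. Fluorescence (ex 320, em 430) was read at 0 and 20 min at room temperature. Delta was normalized to 5.8 microM ADEP and DMSO/no-enzyme controls.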
IL-1B inflam inh – qHTS for Inhibitors of Inflammasome Signaling: IL-1-beta AlphaLISA Primary Screen; THP-1 LPS/ATP IL-1B secretion, AlphaLISA, 16 h; active compounds read low; activity change, % at 57.5 µM; hit rate 4.7% among 360,000; in the data active = activity change below about -50%; inconclusive = mostly about -30% to -49%
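THP-1 cells pretreated 1 hr with compounds (up to 57.5 uM final), then stimulated with LPS (250 ng/mL final) plus ATP (1.25 mM final); secreted IL-1B measured by AlphaLISA after 16 hr, decreased signal indicating inhibition.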
A number is an active result; - = inactive; ? = inconclusive; . = no result given. Hits are enriched below; roughly 21% of the tested compounds scored in any of these assays. Unless noted, calls follow the shape of the dose curve; as a rule, active = well fitted inhibition curve with a large enough effect; inconclusive = small, poorly fitted or top-dose-only effect; inactive = flat fitted curve, though single readings scatter.

SMILES	DRD3 agonist	DT40 TDP1 CPT	TDP1 cell noCPT	DRD3 antagonist	ClpP mod	IL-1B inflam inh
Cc1cc(=O)oc2cc(NC(=O)c3ccccc3OC(F)F)ccc12	-	-	-	-	-	-
CN(C)CC(O)COc1cc2ccccc2cc1C(=O)N1CCCCC1 (configuration not stated)	-	-	-	-59	-	-
CC(=O)c1sc(NC(=O)COc2ccccc2)nc1C	-	-	-	-	.	-
O=C(c1ccoc1)N1CCC2(CC1)Oc1ccc(Cl)cc1C(=O)C21CC(c2ccc(Cl)cc2)=NO1 (configuration not stated)	-	21µM	?	-	-	?
Cc1ccc(C)c(N(C(=O)Cc2cccs2)C(C(=O)NC2CCCC2)c2ccc(C)o2)c1 (configuration not stated)	-	23µM	13µM	-	-	-
NC(=O)C1CCCN(S(=O)(=O)c2ccc3ccccc3c2)C1 (configuration not stated)	-	-	-	-	-	-
O=C(O)CC1(CC(=O)Nc2cccc(C(=O)O)c2)CCCC1	-	-	-	-	-	-
Cc1c(C(=O)N(C)C)sc2c1c(=O)n(-c1ccc(F)cc1)c(=O)n2Cc1ccccc1C#N	-	-	-	.	-	.
CCC(Cc1ccccc1)NS(=O)(=O)c1c(C)nc2scc(C)n2c1=O (configuration not stated)	-	-	-	-	-	-
O=C(/C=C/c1ccc(OC(F)F)cc1)Nc1cccc(S(=O)(=O)NC2=NCCCCC2)c1	-	?	?	-	-	-81
Cc1nc2sc(C#N)c(N)c2c2c1CCCC2	-	-	?	-	-	-
C[C@]12C=CC(=O)C=C1CC[C@@H]1[C@@H]2C(=O)C[C@@]2(C)[C@H]1CC[C@]2(O)C(=O)COC(=O)CCC(=O)O	-	-	-	-	.	-
COCCCNC(=O)COc1ccc2oc3c(c2c1)CCCC3	-	?	?	-	.	-
CN(C)C(=O)c1ccc(SC(=S)NCc2ccccc2)cc1	-	5.8µM	5.8µM	-	-	?
CN(C)C(CNC(=O)c1cc(S(=O)(=O)N(C)c2ccccc2)ccc1Cl)c1ccccc1 (configuration not stated)	-	5.8µM	6.51µM	-	.	-
COC(=O)[C@]12CCCCC=C1N(Cc1cccc3ccccc13)C(=O)[C@H](CC(=O)N1CCN(C(=O)C3CC3)CC1)C2	-	?	21µM	-	-	-
COc1cc(O)c(C(CCN2CCCC(C)C2)c2ccc3c(c2)OCO3)c(OC)c1 (configuration not stated)	-	16µM	16µM	-68	-	-
Cc1ccc2cccnc2c1NC(=S)NC(=O)c1ccccc1	-	?	-	?	-	-
COc1ccc(-n2nc(C(=O)N3CCCC(C)C3)c3c4ccccc4n(C)c3c2=O)cc1Cl (configuration not stated)	-	16µM	-	.	-	.
CC[C@@H]1CCCCc2ccccc2[C@H](C(=O)C[C@@H](O)CC(C)=O)OC1=O	-	21µM	-	-	-	-
CCOC(=O)c1ccc(NC(=O)c2cnc3c(-c4ccc(F)cc4)c(C)nn3c2C)cc1	-	-	-	.	-	.
COc1cccc(SCc2noc(C(=O)NC(C)C)c2C(=O)NC(C)C)c1	-	?	?	-	-	-
Cc1c(Cl)cccc1NC(=S)N/N=C/c1ccccc1Cl	-	?	?	-	.	-
CCOC(=O)c1c(C)[nH]c(C2=NNC(=Nc3ccc(OCC)cc3)SC2)c1C	-	16µM	16µM	-	-	-52
C=CCNC(=O)c1c(CSc2ccc(Cl)cc2)noc1C(=O)NCc1ccccc1	-	?	?	-	-	-

Assay outcomes (PubChem BioAssay)
